Reference: PubChem BioAssay (NCI)
About 83,000 compounds went through this panel and 20% of them were active in at least one assay; those are over-represented in the sample as a whole.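 48-hour exposure, single concentration, 96-well plates; percent growth endpoint where 0 means no net growth. Active: below 10.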 Values without a mark were called inactive. The source made the active and inactive calls.

Tests used:
Test in all cases: NCI-60 one-dose screen, 48 h (100 = growth as untreated, 0 = no growth, -100 = all killed)
Settings in all cases: 10 µM unless noted
SR leukemia = system: SR leukemia
RPMI-8226 leukemia = system: RPMI-8226 leukemia
OVCAR-8 ovarian = system: OVCAR-8 ovarian
OVCAR-5 ovarian = system: OVCAR-5 ovarian
OVCAR-4 ovarian = system: OVCAR-4 ovarian
SK-OV-3 ovarian = system: SK-OV-3 ovarian
IGROV1 ovarian = system: IGROV1 ovarian
OVCAR-3 ovarian = system: OVCAR-3 ovarian
HS 578T breast = system: HS 578T breast
NCI/ADR-RES ovarian = system: NCI/ADR-RES ovarian
T-47D breast = system: T-47D breast
BT-549 breast = system: BT-549 breast
MDA-MB-435 melanoma = system: MDA-MB-435 melanoma
SW-620 colon = system: SW-620 colon
MCF7 breast = system: MCF7 breast
HCT-116 colon = system: HCT-116 colon
HCC-2998 colon = system: HCC-2998 colon
KM12 colon = system: KM12 colon

Structure (SMILES)	growth (SR leukemia)	growth (RPMI-8226 leukemia)	growth (OVCAR-8 ovarian)	growth (OVCAR-5 ovarian)	growth (OVCAR-4 ovarian)	growth (SK-OV-3 ovarian)	growth (IGROV1 ovarian)	growth (OVCAR-3 ovarian)	growth (HS 578T breast)	growth (NCI/ADR-RES ovarian)	growth (T-47D breast)	growth (BT-549 breast)	growth (MDA-MB-435 melanoma)	growth (SW-620 colon)	growth (MCF7 breast)	growth (HCT-116 colon)	growth (HCC-2998 colon)	growth (KM12 colon)
CCCCCC(=O)Oc1ccc(/C(=C(/C)Cc2ccc(OC)cc2)c2ccc(OCCCN(C)C)cc2)cc1	10.9%	82.7%	96.2%	96.4%	71.4%	81.5%	63.9%	86.5%	59.9%	88.2%	51.2%	88.8%	53.2%	82.4%	20.1%	56.5%	69.3%	73.6%
c1ccc(-c2c(-c3ccccc3)[n+](Cc3ccc4ccccc4c3)c(-c3cccc4ccccc34)n2Cc2ccc3ccccc3c2)cc1	-36.5% (active)	-38.7% (active)	-44.4% (active)	-47.8% (active)	-81% (active)	-50.3% (active)	-71.4% (active)	-88% (active)	-26.9% (active)	-18.9% (active)	-73.4% (active)	-63.7% (active)	-58.6% (active)	-66.1% (active)	-15% (active)	-74.4% (active)	-74.5% (active)	-77.7% (active)
Nc1c(S(=O)(=O)O)cc2c3c(cccc13)C(=O)OC2=O	114%	106%	97.6%	118%	94%	110%	63.7%	95%	99.2%	93.8%	96%	104%	102%	99.8%	94.8%	98.6%	102%	92.5%
CCCNC(=O)Oc1ccc(/C(=C(\C)c2ccccc2)c2ccc(OCCCN(C)C)cc2)cc1	4.87% (active)	63.4%	86.6%	80.5%	79.7%	71.9%	89.5%	83%	55.3%	77.7%	33.3%	83%	63%	90%	21.7%	54.2%	64.8%	67.2%
O=C(Cc1ccc(/C=C/C(=O)c2ncc[nH]2)cc1)Nc1ccc(Cl)cc1	0.986% (active)	-29.2% (active)	-6.61% (active)	41.7%	37.5%	64.3%	27.9%	-4.9% (active)	5.07% (active)	19.5%	23.2%	29.3%	23.8%	-35.3% (active)	13%	-47.5% (active)	79.4%	-39% (active)
CC(=O)[C@@H]1CC[C@]2(C(N)=O)CC[C@]3(C)[C@H](CC[C@@H]4[C@@]5(C)CCCNC(C)(C)[C@@H]5CC[C@]43C)[C@@H]12	43.7%	61.7%	98%	91.5%	84.6%	108%	93.6%	89.3%	84.4%	90.6%	93.9%	87.1%	83.9%	90.4%	72.1%	65.1%	92%	90.5%
CC(=O)N1c2ccccc2NC2=C(C(=O)NC2(C)C)C1c1ccco1 (stereo unspecified)	29.1%	63.1%	100%	95.1%	93.8%	95.6%	56.7%	97.1%	83.3%	102%	110%	86%	-19.1% (active)	81.1%	37.9%	87.8%	88.1%	51.2%
N#C/C(=C\c1ccccn1)c1nc2cc(Cl)ccc2s1	40.3%	59.3%	73.1%	96.8%	71.5%	62.9%	42%	75.4%	53.7%	77%	27.7%	33.3%	74.7%	77.5%	37.1%	55%	92.7%	96.2%
N=C(N)c1ccc(OCCCCCCCCCCOc2ccc(C(=N)N)cc2)cc1	-60.4% (active)	-59.8% (active)	-74.5% (active)	-91.5% (active)	-95.8% (active)	-91.4% (active)	-80.7% (active)	-92.4% (active)	-56.9% (active)	87.1%	-59.1% (active)	-84.5% (active)	-94.6% (active)	-91.3% (active)	-71.7% (active)	-99.7% (active)	-94.9% (active)	-87.9% (active)
N#Cc1c(NCc2ccccc2I)sc2c1CCCCC2	93.8%	91.9%	88.8%	96.3%	90%	97.8%	71.9%	104%	93.3%	89.7%	73.3%	102%	99.9%	97.2%	80%	90.3%	113%	96.6%
CC(=O)N1N=C(c2ccc(-n3ccc(C(F)(F)F)n3)c(F)c2)CC1c1ccc[nH]1 (stereo unspecified)	92.8%	80.8%	98.9%	105%	102%	118%	112%	107%	106%	104%	91.9%	111%	99.8%	107%	92.8%	103%	111%	101%
COc1cc2c(=O)n(CCCN(C)C)c3c4cc5c(cc4ccc3c2cc1OC)OCO5	9.59% (active)	6.97% (active)	48.3%	112%	69.9%	102%	31.9%	65.5%	67.1%	53.5%	85.8%	47.8%	67.6%	38.6%	25.3%	30.6%	86.8%	47.8%
COc1cc(C2=C(c3cn(C)c4ccccc34)COC2=O)cc(OC)c1OC	8.24% (active)	15.2%	24.8%	17.3%	21.4%	28.3%	11.1%	-13.8% (active)	-6.29% (active)	13%	22.6%	16.7%	-59.5% (active)	13.7%	14.8%	1.75% (active)	0.901% (active)	13.2%
CCCCCC(=O)Oc1ccc(/C(=C(\C)c2ccccc2)c2ccc(OCCN3CCCCC3)cc2)cc1	30.5%	64.8%	89.2%	88.3%	82.9%	80.7%	90.4%	90.5%	75.6%	76.3%	37.3%	78.4%	85.9%	87.9%	27.7%	56.6%	79.1%	71.6%
CCCCCN1C=C/C(=C\C(=O)n2ccc3ccccc32)c2ccccc21	82.8%	73.7%	93.6%	93.7%	71.6%	78.5%	65.5%	86.4%	92.2%	94.3%	70%	96.9%	96.1%	85.2%	73.5%	72.6%	107%	89.2%
C=C(C)[C@@H]1CC[C@]2(CN)CC[C@]3(C)[C@H](CC[C@@H]4[C@@]5(C)CCCNC(C)(C)[C@@H]5CC[C@]43C)[C@@H]12	-38.7% (active)	-43.8% (active)	-59.6% (active)	-23% (active)	-70.9% (active)	86.1%	-81.9% (active)	-85.8% (active)	-42.3% (active)	-52% (active)	-10.1% (active)	84.6%	-96.2% (active)	-84.5% (active)	-66.1% (active)	-95.5% (active)	-80.6% (active)	-85.4% (active)
Cc1ccc(/C=N/NC(=O)CSc2nc3ccccc3c(=O)n2Cc2ccc(S(N)(=O)=O)cc2)cc1	49.4%	95.1%	93.6%	95.6%	106%	103%	96.2%	79.6%	88.5%	96.8%	81.7%	103%	46.2%	94%	59.4%	97.8%	99.9%	86.3%
